61 compounds from the supplement of paper PMC12297408 can be followed below.

Structures are written as SMILES. Structures can show the parent of a compound that is named as a salt. Unmarked numbers belong to inactive results.

This experiment concerns Plasmodium falciparum NF54/iGP1_RE9H ulg8 stage V gametocytes. Put plainly: gametocyte viability (luciferase signal relative to DMSO control) (% of DMSO control); higher = less gametocytocidal activity, active = 50 or less. To be noted: exposure time: 72 h. Put shortly:
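Gametocyte viability is reported relative to the average of DMSO vehicle wells on the same plate. The assay used day-12 stage V NF54/iGP1_RE9Hulg8 gametocytes at ~2.5% gametocytemia and 3% hematocrit, in 0.5% Albumax II medium, added to 96-well plates of compounds spotted in nanolitre volumes for final 10 µM or 1 µM, one well each. After 72 h at 37 °C, 90 µl was mixed with 10 µl D-luciferin (30 mg/ml), and luminescence was recorded with an IVIS Lumina II.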

`Cn1cnc2nc(NCCO)nc(NCc3ccccc3)c21` [Iso-olomoucine]: the gametocyte viability is 95 (concentration: 1 µM) and 102 (concentration: 10 µM).
Turning to `Cn1cc(-c2cnn3c(N)c(Br)c([C@@H]4CCCNC4)nc23)cn1`, the gametocyte viability is, setting by setting: (concentration: 1 µM) 114; (concentration: 10 µM) 85.8.
In the same order, the values of `COc1cc2c(N3CCN(C(=O)Nc4ccc(OC(C)C)cc4)CC3)ncnc2cc1OCCCN1CCCCC1` [Tandutinib (MLN518)] are 98.8 and 91.8.
For `CS(=O)(=O)CCNCc1ccc(-c2ccc3ncnc(Nc4ccc(OCc5cccc(F)c5)c(Cl)c4)c3c2)o1` [Lapatinib Ditosylate (Tykerb)], the gametocyte viability is, setting by setting: (concentration: 1 µM) 102; (concentration: 10 µM) 98.2.
For `Nc1nc2ncnc-2c[nH]1` [2-Aminopurine], in that order: 97.6 and 103.
As for `CC(C)c1cnc(NC(=O)Cc2ccccc2)s1`, the gametocyte viability was 94.5 (concentration: 1 µM) and 92 (concentration: 10 µM).
Consider `OCCn1cc(-c2ccc3c(c2)CC/C3=N\O)c(-c2ccncc2)n1`, for which the gametocyte viability was 88.7 (concentration: 1 µM) and 99.6 (concentration: 10 µM).
In the case of `CCOc1ccn(-c2ccc(F)cc2)c(=O)c1C(=O)Nc1ccc(Oc2ccnc(N)c2Cl)c(F)c1`, the gametocyte viability by setting is: (concentration: 1 µM) 95.8; (concentration: 10 µM) 92.2.
In the same order, the values of `Cn1cnc2c(NCc3ccccc3)nc(NCCO)nc21` [Olomoucine] are 95.2 and 91.5.
In the same order, the values of `Cc1cnc(NC(=O)Nc2cc(Br)c(C)cc2OC[C@@H]2CNCCO2)cn1` are 102 and 113.
As for `CNC(=O)c1cc(Oc2ccc(NC(=O)Nc3ccc(Cl)c(C(F)(F)F)c3)c(F)c2)ccn1` [Regorafenib (BAY 73-4506)], the gametocyte viability (concentration: 1 µM) is 95.1 and the gametocyte viability (concentration: 10 µM) is 99.1.
In the same order, the values of `O=C(c1ccc(/C=C/c2n[nH]c3ccccc23)cc1)N1CCNCC1` are 104 and 93.7.
As for `COC(=O)Nc1ccc(-c2nc(N3CCOCC3)c3cnn(C4CCN(Cc5cccnc5)CC4)c3n2)cc1`, the gametocyte viability was 115 (concentration: 1 µM) and 117 (concentration: 10 µM).
In the same order, the values of `O=C1Cc2c([nH]c3ccc(Br)cc23)-c2ccccc2N1` [Kenpaullone] are 62.2 and 16.3 (active).
In the same order, the values of `COc1cc2ncnc(Nc3ccc(F)c(Cl)c3)c2cc1OCCCN1CCOCC1` [Gefitinib (Iressa)] are 95.3 and 92.8.
Regarding `COc1cc2nccc(Oc3ccc(NC(=O)C4(C(=O)Nc5ccc(F)cc5)CC4)cc3)c2cc1OC` [XL-184 free base (Cabozantinib)], the gametocyte viability (concentration: 1 µM) was 100 and the gametocyte viability (concentration: 10 µM) is 83.1.
For `NC(=O)c1ccc(N(C(N)=O)c2c(F)cccc2F)nc1-c1ccc(F)cc1F`, in that order: 99.2 and 103.
Consider `NCCNS(=O)(=O)c1cccc2cnccc12`, for which the gametocyte viability is 105 (concentration: 1 µM) and 107 (concentration: 10 µM).
For the compound `NC1(Cc2ccc(Cl)cc2)CCN(c2ncnc3[nH]ccc23)CC1`, the gametocyte viability by setting is: (concentration: 1 µM) 114; (concentration: 10 µM) 78.9.
For `O=C(Cc1ccc(-c2ccc(OCCN3CCOCC3)cc2)cn1)NCc1ccccc1`, in that order: 99.7 and 113.
For `CNC(=O)c1c(F)cccc1Nc1nc(Nc2cc3c(cc2OC)CCN3C(=O)CN(C)C)nc2[nH]ccc12`, in that order: 103 and 113.
`Cn1cc(-c2ccc3nnc(C(F)(F)c4ccc5ncccc5c4)n3n2)cn1`: the gametocyte viability is 98.2 (concentration: 1 µM) and 118 (concentration: 10 µM).
For `CO[C@H]1C[C@@H]2CC[C@@H](C)[C@@](O)(O2)C(=O)C(=O)N2CCCC[C@H]2C(=O)O[C@H]([C@H](C)C[C@@H]2CC[C@@H](OCCO)[C@H](OC)C2)CC(=O)[C@H](C)/C=C(\C)[C@@H](O)[C@@H](OC)C(=O)[C@H](C)C[C@H](C)/C=C/C=C/C=C/1C` [Everolimus (RAD001)], in that order: 91 and 94.2.
`C#Cc1cccc(Nc2ncnc3cc(OC)c(OC)cc23)c1`: the gametocyte viability is 103 (concentration: 1 µM) and 96.4 (concentration: 10 µM).
In the same order, the values of `CCc1cccc(CC)c1NC(=O)N1Cc2[nH]nc(NC(=O)c3ccc(N4CCN(C)CC4)cc3)c2C1` are 109 and 68.7.
For the compound `Cc1cn(-c2cc(NC(=O)c3ccc(C)c(Nc4nccc(-c5cccnc5)n4)c3)cc(C(F)(F)F)c2)cn1` [Nilotinib (AMN-107)], the gametocyte viability is, setting by setting: (concentration: 1 µM) 111; (concentration: 10 µM) 107.
For `Nc1nccc(Oc2ccc(NC(=O)c3c[nH]cc(-c4ccc(F)cc4)c3=O)cc2F)c1Cl`, in that order: 102 and 114.
Turning to `O=C1NC(=O)/C(=C/c2ccc3c(c2)OC(F)(F)O3)S1`, the gametocyte viability runs as follows: (concentration: 1 µM) 103; (concentration: 10 µM) 106.
Consider `O=C(Nc1ccc(OC(F)(F)F)cc1)c1sccc1NCc1ccnc2ccccc12`, for which the gametocyte viability is 96.9 (concentration: 1 µM) and 86.6 (concentration: 10 µM).
With `COc1ncc(-c2ccc3nccc(-c4ccnnc4)c3c2)cc1NS(=O)(=O)c1ccc(F)cc1F`, the gametocyte viability is, setting by setting: (concentration: 1 µM) 100; (concentration: 10 µM) 103.
Turning to `COc1ccc2c3n(c(=NC(=O)c4cccnc4)nc2c1OC)CCN3`, the gametocyte viability is, setting by setting: (concentration: 1 µM) 94.4; (concentration: 10 µM) 101.
Turning to `CNC(=O)c1cc(COc2nnc(Nc3ccc(Cl)cc3)c3ccoc23)ccn1` [Telatinib (BAY 57-9352)], the gametocyte viability by setting is: (concentration: 1 µM) 115; (concentration: 10 µM) 115.
Turning to `CC(C)(C)c1cc(NC(=O)Nc2ccc(-c3cn4c(n3)sc3cc(OCCN5CCOCC5)ccc34)cc2)no1` [Quizartinib (AC220)], the gametocyte viability was 97.7 (concentration: 1 µM) and 85.9 (concentration: 10 µM).
For `O=C1NC(=O)/C(=C/c2ccc3nccc(-c4ccncc4)c3c2)S1`, in that order: 101 and 103.
On to `CCCS(=O)(=O)Nc1ccc(F)c(C(=O)c2c[nH]c3ncc(Cl)cc23)c1F`, for which the gametocyte viability reads like this: (concentration: 1 µM) 102; (concentration: 10 µM) 107.
In the case of `O=c1cc(-c2ccc(O)cc2)oc2cc(O)cc(O)c12` [Apigenin], the gametocyte viability was 101 (concentration: 1 µM) and 65.3 (concentration: 10 µM).
Regarding `FC(F)c1nc2ccccc2n1-c1nc(N2CCOCC2)nc(N2CCOCC2)n1`, the gametocyte viability reads like this: (concentration: 1 µM) 98.5; (concentration: 10 µM) 108.
For the compound `CN(C)C1CCN(C(=O)c2ccc(NC(=O)Nc3ccc(-c4nc(N5CCOCC5)nc(N5CCOCC5)n4)cc3)cc2)CC1`, the gametocyte viability is, setting by setting: (concentration: 1 µM) 102; (concentration: 10 µM) 107.
Turning to `CC(C)(C)Cn1c(N)nc2ccc(-c3[nH]c(C(C)(C)C)nc3-c3ccc(F)cc3)nc21`, the gametocyte viability reads like this: (concentration: 1 µM) 97.8; (concentration: 10 µM) 105.
On to `C=CC(=O)Nc1cccc(Oc2nc(Nc3ccc(N4CCN(C)CC4)cc3)ncc2Cl)c1`, for which the gametocyte viability runs as follows: (concentration: 1 µM) 103; (concentration: 10 µM) 72.5.
As to `Cc1csc(-c2nnc(Nc3ccc(Oc4ncccc4-c4ccnc(N)n4)cc3)c3ccccc23)c1`, the gametocyte viability reads like this: (concentration: 1 µM) 103; (concentration: 10 µM) 112.
For `CNC(=O)c1cc(Oc2ccc(NC(=O)Nc3cc(C(C)(C)C)nn3-c3ccc4ncccc4c3)c(F)c2)ccn1` [DCC-2036 (Rebastinib)], in that order: 103 and 107.
Regarding `C=CC(=O)c1ccc2ccccc2c1`, the gametocyte viability is, setting by setting: (concentration: 1 µM) 101; (concentration: 10 µM) 106.
For `OCCn1cc(-c2cnc3nnn(Cc4ccc5ncccc5c4)c3n2)cn1`, in that order: 93.3 and 98.6.
In the same order, the values of `CCN1CCN(Cc2ccc(-c3cc4c(N[C@H](C)c5ccccc5)ncnc4[nH]3)cc2)CC1` are 96.1 and 52.6.
As for `CS(=O)(=O)N1CCN(Cc2cc3nc(-c4cccc5[nH]ncc45)nc(N4CCOCC4)c3s2)CC1`, the gametocyte viability is 97.2 (concentration: 1 µM) and 108 (concentration: 10 µM).
In the same order, the values of `N#CC(=C(/N)Sc1ccccc1N)/C(C#N)=C(/N)Sc1ccccc1N` are 100 and 103.
Regarding `Clc1ccc(C2(c3ccc(-c4cn[nH]c4)cc3)CCNCC2)cc1`, the gametocyte viability reads like this: (concentration: 1 µM) 112; (concentration: 10 µM) 76.9.
For `CNC(=O)c1ccccc1Sc1ccc2c(/C=C/c3ccccn3)n[nH]c2c1` [Axitinib], in that order: 103 and 98.8.
In the same order, the values of `Cc1[nH]nc2ccc(-c3cncc(OC[C@@H](N)Cc4ccccc4)c3)cc12` are 101 and 104.
In the same order, the values of `Cc1ccc(NC(=O)c2ccc(CN3CCN(C)CC3)cc2)cc1Nc1nc(-c2cccnc2)cs1` [Masitinib (AB1010)] are 104 and 80.3.
For the compound `CC[C@@H]1C(=O)N(C)c2cnc(Nc3ccc(C(=O)NC4CCN(C)CC4)cc3OC)nc2N1C1CCCC1`, the gametocyte viability is 80.6 (concentration: 1 µM) and 63.5 (concentration: 10 µM).
In the same order, the values of `COc1cc(Nc2ncc(F)c(Nc3ccc4c(n3)NC(=O)C(C)(C)O4)n2)cc(OC)c1OC` are 99.8 and 104.
In the same order, the values of `N=C(N)NC(=N)NCCc1ccccc1` [Phenformin hydrochloride] are 99.9 and 111.
In the same order, the values of `CO[C@H]1C[C@@H]2CC[C@@H](C)[C@@](O)(O2)C(=O)C(=O)N2CCCC[C@H]2C(=O)O[C@H]([C@H](C)C[C@@H]2CC[C@@H](O)[C@H](OC)C2)CC(=O)[C@H](C)/C=C(\C)[C@@H](O)[C@@H](OC)C(=O)[C@H](C)C[C@H](C)/C=C/C=C/C=C/1C` [Rapamycin (Sirolimus)] are 99.3 and 79.7.
With `COc1ccc(S(=O)(=O)N(C(C)=O)c2ccccc2/C=C/c2cc[n+]([O-])cc2)cc1`, the gametocyte viability (concentration: 1 µM) was 98 and the gametocyte viability (concentration: 10 µM) was 112.
For the compound `C=CC(=O)Nc1cccc(Oc2nc(Nc3ccc(N4CCN(C)CC4)cc3OC)ncc2Cl)c1`, the gametocyte viability reads like this: (concentration: 1 µM) 91.9; (concentration: 10 µM) 97.3.
As to `COc1cc2/c(=N/c3ccc(Br)cc3F)nc[nH]c2cc1OCC1CCN(C)CC1` [Vandetanib (Zactima)], the gametocyte viability is 88.8 (concentration: 1 µM) and 108 (concentration: 10 µM).
Consider `O=c1c(-c2ccc(O)cc2)coc2cc(O)cc(O)c12` [Genistein], for which the gametocyte viability by setting is: (concentration: 1 µM) 95.5; (concentration: 10 µM) 83.9.
In the case of `C#Cc1cccc(Nc2ncnc3cc(OCCOC)c(OCCOC)cc23)c1` [Erlotinib HCl], the gametocyte viability is 86.2 (concentration: 1 µM) and 82.4 (concentration: 10 µM).
In the same order, the values of `Cc1ccc(S(=O)(=O)Nc2nc3ccccc3nc2Nc2ccc3nsnc3c2)cc1` are 87.4 and 103.
